Data taken from ChEMBL document CHEMBL4513216, “Probing the Open Global Health Chemical Diversity Library for Multistage-Active Starting Points for Next-Generation Antimalarials” (ACS Infect Dis, 2020).
The campaign covered roughly 69,000 compounds. About 8,600 (12%) showed an effect of 50% or more. The sample as a whole holds a higher share of strong results than the screen did.

system: Plasmodium berghei; experiment: Screen against P. berghei liver stage (PbLuc), transformed with Luciferase, at 10uM; format: functional, HepG2; details: tested at 10 uM

Structure (SMILES)	INHIBITION
Cc1cc(CN(C)C(=O)Nc2ccccc2C)no1	67.1%
CC[C@H]1CN(C(=O)CCn2c(C)cccc2=O)CC[C@@]1(C)O	-22.7%
c1csc(CN2CCC3(CCCN(c4nncs4)C3)C2)n1 (centres undefined)	-79.8%
Cc1nc(C)c(C(=O)Nc2cccc(CN3CCC(CO)CC3)c2)o1	61.8%
O=C(NCC1CCCO1)c1nc2c(s1)CCCN2CC1CC1 (centres undefined)	-14.2%
CCCN(CCOC)c1nc(C)nc2sccc12	53.9%
Cc1cnn(CC2CN(CCCS(=O)(=O)N(C)C)CCO2)c1 (centres undefined)	77.8%
O=C1CC(c2ccncc2)C2(CCN(C(=O)c3ccnnc3)CC2)N1 (centres undefined)	41.6%
Cc1oncc1C(=O)N1CC[C@H]2[C@@H]1CCC(=O)N2CC1CCOCC1	56.4%
COCCN1C[C@@H]2CN(c3cnccn3)C[C@@H]2C1=O	14%
CNC(=O)N1CC[C@@H]2CN(Cc3ccccc3)S(=O)(=O)[C@@H]2CC1	23.1%
O=C(C1CC=CC1)N1CCC2(CCN(Cc3cccc(F)c3)CC2)C1	59.8%
NC(=O)CCC1CCCN(c2ccnc3cc(F)ccc23)C1 (centres undefined)	79.3%
O=C(Nc1cnccn1)[C@@H]1CC[C@@H]2[C@@H](CCN2Cc2nccs2)O1	43.4%
Cc1ccc(CN2C[C@H](OCC3CCOCC3)[C@H]3COC[C@H]32)o1	-59.9%
CCc1n[nH]c(C2CN(C(=O)c3cc4c(s3)CCC4)CCO2)n1 (centres undefined)	-7.31%
CC(C)CCn1[nH]c(CNc2ccc(Cl)cc2)nc1=O	40%
c1cnc(NC[C@@H]2CCC[C@@H]3CN(Cc4cc[nH]n4)C[C@@H]32)nc1	1.81%
Fc1ccccc1C(CNc1ccncn1)N1CCCC1 (centres undefined)	43.4%
CCCn1cc(-c2cc(C(=O)N(C)C)c3ccc(OC)cc3n2)cn1	29.85%
COCCN1C[C@@H]2[C@@H](OC)CCN(Cc3ccco3)[C@@H]2C1	22.2%
COCCNc1cc(-c2ccccc2CCN)c2cc[nH]c2n1	25.8%
COCCNCc1ccc(OCC(=O)NC(C)(C)C)cc1	51.6%
Cc1cc(CN2CCC(C3CCN(CCc4ccccc4)C3)CC2)[nH]n1 (centres undefined)	11.9%
COCC(=O)N1Cc2nccn2CC(Cn2ncccc2=O)C1 (centres undefined)	19.4%
CN(C)CCN1CCOCC2(CCCN(C(=O)c3cccn3C)C2)C1 (centres undefined)	47.9%

Structure (SMILES)	INHIBITION
O=C(c1ccnc(-n2cnnc2)c1)N1CCCC2(CCOC2)C1 (centres undefined)	39.4%
CC(=O)Nc1ccc(C(=O)N(C)Cc2cccc(F)c2)s1	39.7%
CS(=O)(=O)c1ccc2c(c1)N(C(=O)Cc1cccc(F)c1)CCC2	30.9%
COc1ccccc1OC1CCN(c2ccncc2)CC1	-2.93%
COc1ccccc1CC(=O)NC1CCCc2cn[nH]c21 (centres undefined)	8.31%
Cc1nc(CN2C(=O)CC[C@@H]3[C@H]2CCN3C2CCOC2)cs1 (some centres undefined)	-54.9%
Cc1ccccc1OC1CCN(CC(=O)Nc2cnn(C)c2C)CC1	33.2%
CCc1ccc(CN2Cc3nccn3CC(Cn3cncn3)C2)o1 (centres undefined)	-14.3%
CC(C)C(=O)N1CCC12CCCN(C(=O)c1ccccc1)C2 (centres undefined)	36.2%
Cn1nccc1C(=O)N1Cc2cc(Cl)ccc2OC2(CCOCC2)C1	-0.902%
CCn1cc(NC(=O)C2CCN(Cc3nc(C)c(C)o3)CC2)cn1	8.31%
CN(C)C(=O)CN1CCCC(CCCc2ccccn2)(C(N)=O)C1 (centres undefined)	-50.2%
CCn1nnc(NCc2ccccc2OCc2ccc(Cl)cc2)n1	-3.5%
COc1cc(Cl)ccc1CNC(=O)N1CCC(n2cncn2)CC1	0.411%
O=c1cc(N2CCCC2)cnn1CC(F)F	73.2%
CN(C)CC1COCCN1C(=O)C1(c2cccs2)CCCC1 (centres undefined)	36.2%
O=C(NCc1ccnc(C2CCCOC2)n1)c1cccs1 (centres undefined)	33.5%
COC[C@@H]1CCC[C@@]12CN(C(=O)N(C)C)CCO2	28.5%
CCc1cc(C(F)(F)F)c2c(C3CCCN(C(=O)COC)C3)noc2n1 (centres undefined)	-8.12%
COCCc1noc(CN2CCCC2c2noc(C(C)C)n2)n1 (centres undefined)	21.8%
N#Cc1ccsc1N1CCC(Sc2ncc[nH]2)C1=O (centres undefined)	27.6%
CC(=O)NCCNC(=O)c1cnc(C(C)(C)C)s1	30.6%
CCN(Cc1cccnc1)C1CCN(c2ccccc2)C1=O (centres undefined)	-2.27%
CCC1(CC)C(=O)NC(=O)N=C1Nc1ccc(C)cc1	27.5%
CNC(=O)c1cc2c(nc1N(C)C)CCN(c1ncc(F)cn1)CC2	50.3%
Cn1cc(C(=O)Nc2ccc(CC(=O)NC3CC3)cc2)nn1	11.3%

Structure (SMILES)	INHIBITION
Cc1csc2c(=O)n3c(nc12)CCN(C(=O)c1ccccn1)CC3	35.2%
CCc1c(C)[nH]c2cc(C3CCN(Cc4ccncc4C)C3)nn2c1=O (centres undefined)	38.8%
CN(CCN1CCCCCC1)c1nccc(N2CCC(O)C2)n1 (centres undefined)	27.6%
CS(=O)(=O)NCC1CCCN(C(=O)Nc2cccnc2N2CCCC2)C1 (centres undefined)	-8.69%
CN1CC2(CCN(C(=O)c3ccc(-n4cnnc4)cc3Cl)CC2)OC1=O	-6.01%
CN1C[C@@H]2CN(C(=O)NCc3ccccc3)CCC[C@]2(C(=O)O)C1	5.63%
CCc1nc(C2CCCN2CC(=O)Nc2cc(C)on2)no1 (centres undefined)	22.3%
Cc1ccc(CNc2nc(O)cc(C3CC(=O)N(C)C3)n2)cc1 (centres undefined)	-16.5%
O=C(c1cnccn1)N1CCC2(CC1)C(=O)NCC2c1ccccc1 (centres undefined)	49.7%
Cc1c[nH]nc1C1CCCCN1C(=O)CC1(O)CCCCC1 (centres undefined)	24.8%
CCS(=O)(=O)c1ccc2oc([C@H]3CCN(Cc4cccnc4)C3)nc2c1	19.8%
CN(C)C(=O)Cn1c(C2CC2)c(CN2CCSCC2)c2cccnc21	23%
Cn1ncc2c1C(COCC1CC1)CN(S(C)(=O)=O)C2 (centres undefined)	33.4%
CCNC(=O)CN(CC)C(=O)c1csc(Cc2ccccc2F)n1	32%
CC(C)(CNC(=O)c1ccc(Cl)o1)NC(=O)OC(C)(C)C	-60.9%
Cn1cc(CN2CCOC(Cc3cccc(F)c3)C2)cn1 (centres undefined)	36.8%
O=S(=O)(CCN1CCCCC1Cn1cncn1)c1ccccc1 (centres undefined)	-8.11%
Cc1nc(C)n(CC2CCCN2Cc2nc(-c3ccccn3)no2)n1 (centres undefined)	32.7%
Cc1cc(NCc2cn(C)nc2-c2cccnc2)n(C)n1	-17.1%
Cc1cc(C(=O)N2CCN(Cc3ccco3)C(CCO)C2)cc(=O)[nH]1 (centres undefined)	52.1%
Cc1nc(C)n(C2CCCN(C(=O)c3c[nH]c(C(C)C)n3)C2)n1 (centres undefined)	40.9%
COc1c(C)cnc(CNC(=O)CCOCC(C)C)c1C	-74%
O=C(NCc1ccccc1Cn1cncn1)C1CC1	49.8%
Cc1nc2[nH]cnc(NCCCN3CCOCC3)c-2n1	5.03%
Cc1cccc2c1cnn2CCCNC(=O)C(C)C	0.139%
O=C(NCCCn1ccnc1)NCC(c1ccco1)N1CCCCC1 (centres undefined)	-67.3%

Structure (SMILES)	INHIBITION
Fc1ccc(CNCCn2cccn2)c(F)c1	-13.3%
CCc1noc(CN(C)Cc2ccc(N3CCCCC3)cc2)n1	61.8%
Cn1ccnc1CN1CCCN(C(=O)c2ccc(O)nc2)CC1	-24.3%
CN(Cc1nnc(C2CC2)o1)Cc1ccccc1N1CCOCC1	20.19%
O=C(Nc1ccccc1Cn1cccn1)N1CCC(N2CCCC2)C1 (centres undefined)	5.42%
CCCc1nc(C(=O)N(C)Cc2cc(CC)no2)cs1	-59.5%
COCc1nc(N(C)C)ncc1C(=O)Nc1ccc(Cl)cc1	-18.8%
CC(C)n1ncc2c1NC(=O)CC21C(=O)Nc2c(Cl)ccc(Cl)c21 (centres undefined)	73.6%
N[C@@H]1CCCN(C(=O)Cc2c[nH]c3ccccc23)[C@H]1c1ccccc1F	32.5%
COCCN1CCN(Cc2cnc(C3(C)CCCCO3)nc2)CC1 (centres undefined)	3.25%
CCCN(CCC)C(=O)Cn1c(SC)nc2ccsc2c1=O	39.1%
Cc1nnc(CN2C[C@H](NC(=O)CC3CCCC3)[C@@H](C3CC3)C2)s1	64.7%
COCC1CN(Cc2cc(C)on2)Cc2cn(CC3CCCC3)nc21 (centres undefined)	15.3%
c1cncc(CNc2cncc(C3CCCN3)n2)c1 (centres undefined)	6.26%
CCCc1nnc(NCCn2nc(C)c(Cl)c2C)o1	13.7%
CNC(=O)[C@H]1CO[C@H]2CCN(c3ncc(F)cn3)C[C@H]2C1	3.58%
CCc1cc(C(=O)N2CC[C@@H](c3ccc4c(c3)OCO4)[C@H](O)C2)ccn1	26.5%
Cc1ccc([C@H]2CN(CCO)C[C@@H]2NC(=O)CN2CCCCC2=O)o1	4.93%
CSc1ccc(C(=O)N2CCOCC2c2c(C)n[nH]c2C)o1 (centres undefined)	57.45%
Cc1nc(N)cc(C2(C)CCCNC2)n1 (centres undefined)	32.8%
CC(C)COC1CC2(CCN(Cc3nccn3C)CC2)C1	31.6%
CC1CN(C(=O)NCc2cccc(C#N)c2)CCN1CC(F)(F)F (centres undefined)	19%
CN1CC[C@H](c2nnc(-c3cncn3C)o2)C1	61.5%
CN1CCC(CN(C)S(=O)(=O)CC2CCCCC2)CC1	72.3%
CC(C)CN1CCN(C)C2(CCN(c3nccs3)CC2)C1=O	45.2%
CC(C)COCCC(=O)Nc1ccc2oc(=O)n(CCN(C)C)c2c1	-3.08%
